Test: small molecules boosting NK-mediated OVCAR3 lysis – imaging, primary NK cells, calcein-AM imaging, primary screen (AID 1508625);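 note: compound given to NK cells 16 h before adding targets at 1.5 to 1 ratio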;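 for z-score: more negative robust z means stronger NK killing of tumor cells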
Conditions: OVCAR3 lysis by primary NK cells, at 5 µM; z-score: measured here: robust Z-score, single-point normalisation

| SMILES | corrected activity, negative = more killing [%] | z-score |
| --- | --- | --- |
| COc1c(Cl)cc(Cl)cc1C(=O)n1nc(C)cc1C | -2.7 | -1.06 |
| OC(CN1CCN(C2c3ccccc3-c3ccccc32)CC1)Cn1c2ccccc2c2ccccc21 (stereo unspecified) | -8.62 | -1.82 |
| CCCCSc1nc2c([nH]c3ccccc32)c(=O)n1-c1ccc(F)cc1 | -4.96 | -1.23 |
| CC1CCCC(C(=O)OCc2ccccc2)N1 (stereo unspecified) | -4.16 | -1.64 |
| CCOc1ccc(NS(=O)(=O)c2ccc3[nH]cc(C(=O)NCC4CCCO4)c(=O)c3c2)cc1 (stereo unspecified) | -2.15 | -0.527 |
| Cc1cc2oc(=O)c3c(c2c2occ(-c4ccc(Br)cc4)c12)CCC3 | -4.94 | -1.48 |
| CCOc1cc(C(=S)N2CCCCC2)ccc1OC(=O)c1ccc([N+](=O)[O-])cc1 | 0.525 | 0.163 |
| COc1ccc(S(=O)(=O)N2CCN(C(=O)COc3ccc4ccccc4c3)CC2)cc1 | -2.15 | -0.961 |
| CCOC(=O)c1c(NC(=O)c2cc([N+](=O)[O-])ccc2N2CCCCCC2)sc2c1CCCC2 | -2.4 | -0.744 |
| Cc1cc2c(cc1C)NC(c1coc3ccc(Cl)cc3c1=O)C1=C(CC(C)(C)CC1=O)N2 (stereo unspecified) | -2.17 | -0.968 |
| O=C(CSCc1ccccc1Cl)NCCc1ccc(Cl)cc1 | -1.86 | -0.502 |
| Cc1c(NC(=O)CCCCCN2C(=O)c3ccccc3C2=O)c(=O)n(-c2ccccc2)n1C | -6.57 | -2.47 |
| Cc1ccc(S(=O)(=O)N2CCCCCC2)cc1C | 1.77 | 0.548 |
| O=C(Nc1ccc2c(c1)CCC2)c1ccc2c(=O)n(C3CCCCC3)c(=S)[nH]c2c1 | -2.41 | -0.766 |
| O=S(=O)(c1ccc(Br)c2nsnc12)N1CCC(Cc2ccccc2)CC1 | -3.43 | -1.06 |
| C(=Cc1ccccc1)CN1CCN(C2c3ccccc3-c3ccccc32)CC1 | -0.148 | -0.0313 |
| Cc1sc2ncn(CC(=O)Nc3ccc(Oc4ccccc4)cc3)c(=O)c2c1S(=O)(=O)N1CCN(C)CC1 | -6.04 | -1.5 |
| CCCSc1nc2c([nH]c3ccccc32)c(=O)n1-c1ccc(F)cc1 | -3.57 | -0.888 |
| CCOC(=O)Cc1c(C)nc2cc(-c3ccc(C(C)(C)C)cc3)[nH]n2c1=O | -7.93 | -2.37 |
| CSCCOC(=O)C1=C(C)NC(=O)NC1c1cccc([N+](=O)[O-])c1 (stereo unspecified) | 0.214 | 0.0664 |
| O=C(Nc1ccc2oc(-c3cccc4c(Br)cccc34)nc2c1)c1ccccc1[N+](=O)[O-] | -6.04 | -2.14 |
| Cc1ccc(S(=O)(=O)n2nc(OC(=O)c3ccc(C)c(C)c3)cc2N)cc1 | -5.25 | -1.67 |
| O=c1c2cn[nH]c2nc(SCc2ccccc2F)n1-c1ccc(Oc2ccccc2)cc1 | -0.689 | -0.251 |
| COc1ccccc1Cn1c(=S)[nH]c2cc(Cl)ccc2c1=O | -3.97 | -1.05 |
| COc1cccc(C(=O)N2CCN(CC3CC=CCC3)CC2)c1OC (stereo unspecified) | -3.28 | -1.46 |
| CC(=O)c1cccc(NC(=O)CSc2ccc(Cl)cc2)c1 | -1.79 | -0.668 |

| SMILES | corrected activity, negative = more killing [%] | z-score |
| --- | --- | --- |
| O=C(NN=Cc1c(Br)cc(Br)c(O)c1Br)c1ccncc1 | -1.17 | -0.607 |
| COC(=O)c1ccc(-n2nnnc2SCC(=O)Nc2ccc(F)cc2)cc1 | -6.69 | -2 |
| CC1C(=O)NN=C1C(=O)NN=Cc1cccnc1 (stereo unspecified) | -3.57 | -1.56 |
| COc1ccccc1OCC(=O)N=Nc1c(O)[nH]c2c(C)cc(Br)cc12 | -2.87 | -1.13 |
| O=C1C2C3C=CC(CC3)C2C(=O)N1c1ccccc1[N+](=O)[O-] (stereo unspecified) | -2.44 | -1.04 |
| O=C(Cn1cnc2ccccc2c1=O)NCCC(=O)N1CCOCC1 | -5.47 | -1.74 |
| COc1ccc(OC)c(NC(=O)c2cc3c(=O)n4ccccc4nc3s2)c1 | -6.86 | -1.95 |
| CCCC12CN3CC(C)(CN(C1)C31C(=O)Nc3ccc(Br)cc31)C2=O (stereo unspecified) | -2.13 | -0.876 |
| O=C(Nc1ccc(Br)cc1)C1CCN(S(=O)(=O)c2cccc3nonc23)CC1 | -3.15 | -0.893 |
| COc1cc2c(cc1NCc1ccccn1)oc1ccccc12 | -2.51 | -1.12 |
| Cc1ccc(S(=O)(=O)n2cnc3ccccc32)cc1C | -9 | -2.79 |
| COc1ccc(C(=O)NC23CC4CC(CC(C4)C2)C3)c(OC)c1 | -4.55 | -1.79 |
| CCCc1sc(N2CCN(C(=O)c3ccccc3)CC2)nc1-c1ccccc1 | -5.71 | -1.77 |
| Cc1cc(OCCCN2CCCCCC2)ccc1[N+](=O)[O-] | 0.702 | 0.391 |
| COc1cc(OC)c(C=C2C(=O)NC(=S)N(c3ccc(Cl)cc3)C2=O)cc1Br | -2.07 | -1.07 |
| CN(Cc1ccccc1)Cc1c(O)ccc2c(=O)c(Oc3ccccc3Br)c(C(F)(F)F)oc12 | 2.2 | 0.682 |
| CCCCC(=O)NC(=S)Nc1ccc(Cl)c(C(=O)O)c1 | -4.41 | -1.64 |
| Cc1cccc(C(=O)N2N=C(C(F)(F)F)CC2(O)C(C)(C)C)c1 (stereo unspecified) | -2.49 | -0.95 |
| Cc1ccc(OCCCN2CCNCC2)c([N+](=O)[O-])c1 | -1.55 | -0.864 |
| CC1(C)COC(c2ccccc2)=N1 | -5.76 | -1.78 |
| Cc1ccc(C(=O)CC2(O)C(=O)N(C(C)C)c3ccccc32)c(C)c1 (stereo unspecified) | -3.79 | -1.13 |
| CCOc1ccc(OCC)c(NC(=O)C2(S(=O)(=O)c3ccc(Cl)cc3)CC2)c1 | -4.65 | -1.32 |
| CC(C)(C)NC(=O)CSc1nc2ccc(Cl)cc2o1 | -2.67 | -0.828 |
| COc1ccc(OC)c(CN2CCN(Cc3ccccc3[N+](=O)[O-])CC2)c1 | -3.74 | -1.67 |
| COc1cccc(N2CCN(C(=O)Nc3ccc(F)cc3)CC2)c1 | -2.57 | -1.43 |
| COc1cccc(C2C3=C(CCCC3=O)NC3=C2C(=O)CCC3)c1OC | -3.89 | -1.45 |

| SMILES | corrected activity, negative = more killing [%] | z-score |
| --- | --- | --- |
| Cc1ccc(C)c(N=Cc2c(C)[nH]c3ccccc23)c1 | -2.79 | -1.18 |
| CCC(Cc1ccccc1)NS(=O)(=O)c1ccc(F)c(C(=O)Nc2ccc(C)c(F)c2)c1 (stereo unspecified) | -2.04 | -0.551 |
| CC(C)(C)c1ccc(C(=O)CC2(O)C(=O)Nc3ccc(Cl)cc32)cc1 (stereo unspecified) | -2.41 | -0.898 |
| CCCNC(=O)C(=O)Nc1ccc(C(C)C)cc1 | -1.6 | -0.603 |
| COC(=O)c1conc1-c1ccccc1OC | -3.1 | -1.35 |
| Cc1[nH]c2ccc(-c3n[nH]c(=S)n3C)cc2c1C | -0.764 | -0.278 |
| COc1cc(C=NS(=O)(=O)c2cccs2)cc(Br)c1O | -1.94 | -0.74 |
| COC(=O)c1cc(C=O)c(O)c(C=O)c1 | -2.3 | -1.01 |
| CCOc1ccc(NC(=O)c2c(NCc3ccncc3)sc3c2CCCCC3)cc1 | -0.239 | -0.0869 |
| CCCC12CN3CC(C)(CN(C1)C(=O)c1ccccc1C3=O)C2=O | -4.81 | -1.98 |
| COc1ccc2ccccc2c1C=Nc1cc(C)ccc1C | -0.753 | -0.32 |
| COc1ccccc1CNc1nc(-c2ccc(Br)cc2)nc2ccccc12 | -2.39 | -1.28 |
| O=C(c1cccc(F)c1)N1CCN=C1SCc1ccc(Br)cc1 | -4.87 | -1.2 |
| O=C1NC(=S)SC1=Cc1cc(Cl)ccc1O | -4.39 | -1.87 |
| CSC1CCCCC1(O)CSc1nc2ccccc2o1 (stereo unspecified) | -4.44 | -1.67 |
| Cc1ccc2nc(NC(=O)COC(=O)c3ccc(Br)o3)sc2c1 | -3.82 | -1.44 |
| O=C(Cn1cnc2sc3c(c2c1=O)CCCC3)NCCCC(=O)Nc1ccccc1F | -3.19 | -1.01 |
| COC(=O)CCC(=O)NNC(=O)c1ccc(Br)cc1 | -3.77 | -1.49 |
| Cc1oc(-c2cccc(Br)c2)nc1CN1CCC(C(=O)NC(C)CCc2ccccc2)CC1 (stereo unspecified) | -7.41 | -2 |
| O=c1cc(-c2ccc([N+](=O)[O-])cc2)nc2c(-c3ccc(Cl)cc3)c(Cc3ccccc3)[nH]n12 | -1.76 | -0.911 |
| O=C(Nc1ccc(Br)cc1)c1ccc(Cl)c(S(=O)(=O)N2CCCCCC2)c1 | -9.39 | -2.91 |
| O=C(Nc1ccc(Cl)cc1)c1cc(S(=O)(=O)NC2CCCC2)ccc1F | -2.8 | -0.756 |
| COc1ccc(C(=O)Nc2ccc(NC(=O)c3ccc(C(C)(C)C)cc3)cc2)cc1[N+](=O)[O-] | -5.92 | -2.1 |
| COc1ccc(Cn2c(=S)[nH]c3cc(C(=O)NCc4ccccc4Cl)ccc3c2=O)cc1 | -10.8 | -3.45 |
| COc1ccc(-n2c(=S)[nH]c3cc(C(=O)O)ccc3c2=O)c(OC)c1 | -4.6 | -1.46 |
| Cc1cc(Cl)ccc1OCC(=O)Nc1cccc2c1C(=O)c1ccccc1C2=O | -3.52 | -1.45 |
